Several values for one entry are separate records, joined by “and”; a condition that tells them apart may be missing. Equal entries are not always repeated. Inconclusive results are not listed. Entries that show only a call come without a potency. A structure can be active in one record and inactive in another. Activity calls are given as the source filed them. Unless noted, calls follow the shape of the dose curve; as a rule, active = well fitted curve in the direction sought with a large enough effect in the repeat runs; inconclusive = weak or mixed curves; inactive = no such curve, though single readings can be large; an effect the other way counts as inactive or inconclusive.
Tests used:
[1] = qHTS assay to identify aromatase inhibitors - cell viability counter screen (AID 743084);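 also: cells stimulated with testosterone during compound exposure; nearly all actives have a fitted effect of over 55% in size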; also: potency is read from the fitted curve at half-maximal effect
[2] = molecular target: Aryl hydrocarbon receptor (Homo sapiens) (UniProt P35869); test: qHTS assay to identify small molecule that activate the aryl hydrocarbon receptor (AhR) signaling pathway (AID 743085); also: nearly all actives have a fitted effect of over 15% in size; also: potency is read from the fitted curve at half-maximal effect;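 as to activation: HG2L7.5c1 human HepG2 liver cells with stably integrated DRE-driven firefly reporter; series mostly up to about 70 µM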
Method in brief: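 AhR agonist activity is inferred from enhanced light output of a DRE-controlled firefly luciferase reporter in HepG2 cells, measured with ONE-Glo following 24 h treatment at 37C.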

[3] = molecular target: Peroxisome proliferator-activated receptor gamma (Homo sapiens) (UniProt P37231); test: qHTS assay to identify small molecule agonists of the peroxisome proliferator-activated receptor gamma (PPARg) signaling pathway (AID 743094; active = well fitted activation curve with a large enough effect in the signal ratio in the repeat runs, not every such curve was filed as active; the % refers to the signal ratio)
Method in brief: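 Cells from the PPARg UAS-bla HEK293H line are plated and incubated 5 h at 37C. Compounds in DMSO are pinned in and left 17 h at 37C. LiveBLAzer B/G substrate is then added for 1 h at room temperature before fluorescence is measured.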

[4] = molecular target: Peroxisome proliferator-activated receptor gamma (Homo sapiens) (UniProt P37231); test: qHTS assay to identify small molecule antagonists of the peroxisome proliferator-activated receptor gamma (PPARg) signaling pathway (AID 743191; calls by dose curve; also: series mostly up to about 63 µM; nearly all actives have a fitted effect of over 30% in size)
Method in brief: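 GeneBLAzer PPARg UAS-bla HEK293H cells, 5 h post-plating, exposed to compounds 17 h at 37C. LiveBLAzer B/G FRET substrate added for 1 h at room temperature; beta-lactamase reporter read by fluorescence intensity.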

[5] = qHTS assay to identify small molecule antagonists of the peroxisome proliferator-activated receptor gamma (PPARg) signaling pathway - cell viability counter screen (AID 743194); also: nearly all actives have a fitted effect of over 55% in size; also: potency is read from the fitted curve at half-maximal effect
Method in brief: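 Cytotoxicity counter screen in PPARg-bla HEK293H cells, same wells as reporter assay. Compounds plus 50 nM rosiglitazone (final) for 17 h at 37 C, then viability read by CellTiter-Glo luminescence.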

[6] = qHTS assay for small molecule agonists of the antioxidant response element (ARE) signaling pathway (AID 743202; active = well fitted activation curve with a large enough effect in the signal ratio in the repeat runs, not every such curve was filed as active; the % refers to the signal ratio; also: potency is read from the fitted curve at half-maximal effect)
Method in brief: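 HepG2 ARE-bla reporter line, 2,000 cells/well; 5 h preincubation 37 C/5% CO2; compound (DMSO) 16 h 37 C; B/G FRET substrate 2 h RT; fluorescence intensity.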

[7] = qHTS assay for small molecule agonists of the antioxidant response element (ARE) signaling pathway - cell viability counter screen (AID 743203; calls by dose curve; also: nearly all actives have a fitted effect of over 55% in size; also: potency is read from the fitted curve at half-maximal effect)
Method in brief: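 Cytotoxicity was tested in parallel with the ARE reporter screen. ARE-bla HepG2 cells were exposed to compounds for 16 hrs, and viability was taken from CellTiter-Glo luminescence.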

[8] = qHTS assay for small molecule activators of the heat shock response signaling pathway - cell viability counter screen (AID 743209); also: nearly all actives have a fitted effect of over 50% in size; also: potency is read from the fitted curve at half-maximal effect
Method in brief: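 Cytotoxicity counter screen run in parallel with the HSE beta-lactamase reporter, using the same wells. HeLa HSE-bla cells received compound for 5 h at 37 C; ATP-based CellTiter-Glo luminescence was measured after 30 min at room temperature.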

[9] = qHTS assay for small molecule activators of the heat shock response signaling pathway (AID 743210; active = well fitted activation curve with a large enough effect in the signal ratio in the repeat runs, with a control signal flat, not every such curve was filed as active; the % refers to the signal ratio;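 also: HeLa cells with beta-lactamase reporter driven by heat shock elements; series mostly up to about 63 µM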)
Method in brief: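 Beta-lactamase reporter read-out: FRET substrate fluorescence after 2.5 h at RT, following 5 h compound treatment at 37 C of HeLa cells carrying HSE-driven bla reporter; quantitative HTS format.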

[10] = qHTS assay to identify small molecule agonists of the peroxisome proliferator-activated receptor delta (PPARd) signaling pathway - cell viability counter screen (AID 743211); also: nearly all actives have a fitted effect of over 55% in size
Method in brief: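 qHTS cell viability: PPARd-bla HEK293H; 17 h cpd, 37C; CellTiter-Glo, luminescence at 30 min RT.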

[11] = molecular target: Peroxisome proliferator-activated receptor delta (Homo sapiens) (UniProt Q03181); test: qHTS assay to identify small molecule agonists of the peroxisome proliferator-activated receptor delta (PPARd) signaling pathway (AID 743212; calls by dose curve)
Method in brief: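 Read-out: beta-lactamase FRET fluorescence after 2 h room-temperature incubation with LiveBLAzer B/G substrate. Cells were HEK293H carrying a UAS-bla reporter for PPARd, treated at 37 C with DMSO-dissolved compounds.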

[12] = qHTS assay to identify small molecule antagonists of the peroxisome proliferator-activated receptor delta (PPARd) signaling pathway - cell viability counter screen (AID 743213); also: nearly all actives have a fitted effect of over 50% in size; also: potency is read from the fitted curve at half-maximal effect
Method in brief: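 HEK293H PPARd UAS-bla cells, 5 h pre-incubation, compound + L165041 300 nM final, 17 h 37 C; B/G FRET substrate 2 h RT; then CellTiter-Glo 30 min RT, luminescence.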

[13] = molecular target: Peroxisome proliferator-activated receptor delta (Homo sapiens) (UniProt Q03181); test: qHTS assay to identify small molecule antagonists of the peroxisome proliferator-activated receptor delta (PPARd) signaling pathway (AID 743215; active = well fitted inhibition curve with a large enough effect in the signal ratio in the repeat runs, not every such curve was filed as active; the % refers to the signal ratio;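 also: cells stimulated with agonist L165041 at 300 nM final during compound exposure; series mostly up to about 62 µM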)
Method in brief: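 Cells: HEK293H with a UAS-driven beta-lactamase reporter responsive to PPARd. Compounds were co-added with L165041 (300 nM, final) and incubated 17 h at 37 C before a 2 h room-temperature FRET substrate step and fluorescence reading.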

[14] = molecular target: Bile acid receptor (Homo sapiens) (UniProt Q96RI1); test: qHTS assay to identify small molecule antagonists of the farnesoid-X-receptor (FXR) signaling pathway (AID 743217; active = well fitted inhibition curve with a large enough effect in the signal ratio in the repeat runs, not every such curve was filed as active; the % refers to the signal ratio; also: potency is read from the fitted curve at half-maximal effect)
Method in brief: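 Cells carrying a UAS-driven beta-lactamase reporter (GeneBLAzer FXR-UAS-bla HEK 293T) were plated and rested 5 h at 37 °C. Compounds in DMSO were added alongside chenodeoxycholic acid agonist at 50 uM final and left 16 h at 37 °C before FRET substrate readout.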

[15] = qHTS assay to identify small molecule antagonists of the farnesoid-X-receptor (FXR) signaling pathway - cell viability counter screen (AID 743221; active = well fitted cell-killing curve with a large enough effect in the repeat runs, not every such curve was filed as active; also: nearly all actives have a fitted effect of over 50% in size)
Method in brief: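 After a 5 h settling period, FXR-bla HEK 293T cells receive compound and chenodeoxycholic acid (50 uM final) and incubate 16 h at 37 C; CellTiter-Glo luminescence, read after 30 min at room temperature, reports cell viability.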

[16] = molecular target: Vitamin D3 receptor (Homo sapiens) (UniProt P11473); test: qHTS assay to identify small molecule agonists of the vitamin D receptor (VDR) signaling pathway (AID 743222; calls by dose curve)
Method in brief: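 Cells carrying a VDR-driven beta-lactamase reporter are seeded at 2,000 per well and rested 4 h. Compounds in DMSO are added for 16 h at 37C, and FRET substrate fluorescence is measured after 2 h at room temperature.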

[17] = qHTS assay to identify small molecule agonists of the farnesoid-X-receptor (FXR) signaling pathway - cell viability counter screen (AID 743218); also: nearly all actives have a fitted effect of over 45% in size; also: potency is read from the fitted curve at half-maximal effect
Method in brief: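 Cells were seeded, left 5 h at 37 C and 5% CO2, then dosed with compound in DMSO for 16 h. After the beta-lactamase FRET read, CellTiter-Glo was added and luminescence measured 30 min later.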

[18] = qHTS assay to identify small molecule that activate the aryl hydrocarbon receptor (AhR) signaling pathway - cell viability counter screen (AID 743086); also: nearly all actives have a fitted effect of over 45% in size; also: potency is read from the fitted curve at half-maximal effect
Method in brief: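 HepG2-AhR-luc (HG2L7.5c1) cells, 4000/well, treated 24 h at 37 C with compound; viability measured as CellTiter-Fluor fluorescence after 30 min in the same wells as the luciferase read.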

[19] = molecular target: Bile acid receptor (Homo sapiens) (UniProt Q96RI1); test: qHTS assay to identify small molecule agonists of the farnesoid-X-receptor (FXR) signaling pathway (AID 743220; active = well fitted activation curve with a large enough effect in the signal ratio in the repeat runs, not every such curve was filed as active; the % refers to the signal ratio)
Method in brief: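 FXR-UAS-bla HEK 293T cells carrying a UAS-driven beta-lactamase reporter were plated for 5 h at 37C/5% CO2, then exposed to DMSO-dissolved Tox21 10K compounds for 16 h at 37C. A LiveBLAzer B/G FRET substrate was loaded for 2 h at room temperature before fluorescence reading.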

[20] = molecular target: Vitamin D3 receptor (Homo sapiens) (UniProt P11473); test: qHTS assay to identify small molecule antagonists of the vitamin D receptor (VDR) signaling pathway (AID 743223; active = well fitted inhibition curve with a large enough effect in the signal ratio in the repeat runs, not every such curve was filed as active; the % refers to the signal ratio)
Method in brief: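 Reporter line VDR-bla; stimulus 1alpha,25-(OH)2 vitamin D3, 3 nM final; compound co-addition, 16 h 37C/5% CO2; LiveBLAzer B/G substrate 2 h RT; fluorescence intensity.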

Peroxisome proliferator-activated receptor delta (Homo sapiens), sequence (Q03181 whole entry, looked up): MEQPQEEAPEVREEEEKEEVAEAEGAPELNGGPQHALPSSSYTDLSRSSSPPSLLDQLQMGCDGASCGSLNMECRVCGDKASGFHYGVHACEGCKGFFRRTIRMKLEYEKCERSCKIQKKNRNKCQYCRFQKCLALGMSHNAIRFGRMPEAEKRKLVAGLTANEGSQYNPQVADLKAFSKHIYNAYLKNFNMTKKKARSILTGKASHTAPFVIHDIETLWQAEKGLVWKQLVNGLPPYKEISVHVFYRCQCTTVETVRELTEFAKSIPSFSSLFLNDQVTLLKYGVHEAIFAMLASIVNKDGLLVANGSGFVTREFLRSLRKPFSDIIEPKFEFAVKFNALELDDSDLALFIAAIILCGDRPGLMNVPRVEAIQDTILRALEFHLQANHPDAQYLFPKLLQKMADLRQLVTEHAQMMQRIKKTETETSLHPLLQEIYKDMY
Peroxisome proliferator-activated receptor gamma (Homo sapiens), sequence (P37231 whole entry, looked up): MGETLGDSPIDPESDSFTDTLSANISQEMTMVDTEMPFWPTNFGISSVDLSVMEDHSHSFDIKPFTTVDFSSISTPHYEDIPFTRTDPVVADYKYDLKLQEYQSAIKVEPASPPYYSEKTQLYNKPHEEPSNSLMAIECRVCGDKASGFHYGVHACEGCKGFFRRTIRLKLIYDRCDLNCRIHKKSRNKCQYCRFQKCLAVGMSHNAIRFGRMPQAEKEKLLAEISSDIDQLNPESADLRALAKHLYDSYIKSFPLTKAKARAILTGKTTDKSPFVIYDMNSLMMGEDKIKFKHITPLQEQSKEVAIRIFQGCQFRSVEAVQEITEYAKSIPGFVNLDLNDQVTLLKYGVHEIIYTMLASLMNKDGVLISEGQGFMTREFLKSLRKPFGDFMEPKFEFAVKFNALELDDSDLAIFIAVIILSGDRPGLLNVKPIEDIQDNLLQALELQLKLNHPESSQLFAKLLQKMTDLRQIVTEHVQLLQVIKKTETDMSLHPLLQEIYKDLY
Vitamin D3 receptor (Homo sapiens), sequence (P11473 whole entry, looked up): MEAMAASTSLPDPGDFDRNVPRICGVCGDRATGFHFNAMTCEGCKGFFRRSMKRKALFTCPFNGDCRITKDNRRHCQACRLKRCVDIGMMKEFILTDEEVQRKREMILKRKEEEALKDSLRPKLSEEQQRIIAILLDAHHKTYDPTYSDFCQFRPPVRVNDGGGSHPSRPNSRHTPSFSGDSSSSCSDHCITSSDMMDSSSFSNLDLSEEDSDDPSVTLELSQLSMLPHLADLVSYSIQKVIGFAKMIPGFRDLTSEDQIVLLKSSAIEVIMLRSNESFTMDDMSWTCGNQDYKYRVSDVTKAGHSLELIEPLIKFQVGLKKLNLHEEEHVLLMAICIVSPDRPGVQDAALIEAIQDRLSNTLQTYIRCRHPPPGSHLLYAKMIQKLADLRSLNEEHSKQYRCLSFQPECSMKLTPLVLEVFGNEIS
Bile acid receptor (Homo sapiens), sequence (Q96RI1 whole entry, looked up): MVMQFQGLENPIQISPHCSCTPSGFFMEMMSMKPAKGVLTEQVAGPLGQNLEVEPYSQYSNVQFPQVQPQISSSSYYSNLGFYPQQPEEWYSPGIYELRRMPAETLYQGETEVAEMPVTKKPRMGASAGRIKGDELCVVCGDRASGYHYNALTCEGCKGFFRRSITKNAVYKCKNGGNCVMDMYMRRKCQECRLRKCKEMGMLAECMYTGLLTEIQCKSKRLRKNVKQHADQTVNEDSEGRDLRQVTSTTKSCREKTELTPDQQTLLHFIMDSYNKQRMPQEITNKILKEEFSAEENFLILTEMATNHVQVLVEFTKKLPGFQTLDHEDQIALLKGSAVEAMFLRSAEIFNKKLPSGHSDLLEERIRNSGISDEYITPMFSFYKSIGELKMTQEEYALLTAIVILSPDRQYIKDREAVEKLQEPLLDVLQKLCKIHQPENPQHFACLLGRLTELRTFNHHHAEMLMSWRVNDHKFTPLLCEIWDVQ
Aryl hydrocarbon receptor (Homo sapiens), sequence (P35869 whole entry, looked up): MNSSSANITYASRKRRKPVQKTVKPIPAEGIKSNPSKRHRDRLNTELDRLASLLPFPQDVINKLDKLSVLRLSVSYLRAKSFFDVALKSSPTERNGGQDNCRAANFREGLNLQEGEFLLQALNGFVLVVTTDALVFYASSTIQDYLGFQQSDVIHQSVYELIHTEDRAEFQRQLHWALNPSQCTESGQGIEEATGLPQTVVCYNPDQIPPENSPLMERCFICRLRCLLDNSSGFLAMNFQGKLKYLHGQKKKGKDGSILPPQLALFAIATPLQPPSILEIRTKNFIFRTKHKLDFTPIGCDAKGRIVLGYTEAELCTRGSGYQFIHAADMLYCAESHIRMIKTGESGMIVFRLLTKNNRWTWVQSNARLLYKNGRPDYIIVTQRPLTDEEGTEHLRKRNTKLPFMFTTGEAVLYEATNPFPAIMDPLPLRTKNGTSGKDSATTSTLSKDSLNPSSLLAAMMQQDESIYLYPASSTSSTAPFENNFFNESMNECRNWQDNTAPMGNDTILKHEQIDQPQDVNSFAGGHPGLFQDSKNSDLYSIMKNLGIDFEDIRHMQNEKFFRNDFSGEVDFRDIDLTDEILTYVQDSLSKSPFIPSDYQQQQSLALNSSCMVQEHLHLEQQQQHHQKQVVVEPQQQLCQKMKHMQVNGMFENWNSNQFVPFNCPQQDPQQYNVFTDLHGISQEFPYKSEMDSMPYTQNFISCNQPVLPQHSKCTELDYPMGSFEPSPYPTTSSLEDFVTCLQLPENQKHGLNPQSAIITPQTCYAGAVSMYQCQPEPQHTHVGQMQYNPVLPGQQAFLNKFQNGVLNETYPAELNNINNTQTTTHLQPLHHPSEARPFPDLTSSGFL

| Structure (SMILES) | Potency [1] | Potency [2] | Potency [3] | Potency [4] | Potency [5] | Potency [6] | Potency [7] | Potency [8] | Potency [9] | Potency [10] | Potency [11] | Potency [12] | Potency [13] | Potency [14] | Potency [15] | Potency [16] | Potency [17] | Potency [18] | Potency [19] | outcome [20] |
| --- | --- | --- | --- | --- | --- | --- | --- | --- | --- | --- | --- | --- | --- | --- | --- | --- | --- | --- | --- | --- |
| OC(C#CCN1CCCC1)(c1ccccc1)c1ccccc1 | inactive | inactive | inactive | inactive | inactive | inactive | inactive | inactive | inactive | inactive | inactive | inactive | inactive | inactive | inactive | inactive |  |  |  |  |
| COc1ccc(C(=O)N2CCN(CC(=O)N3CCOCC3)CC2)cc1 | inactive | inactive | inactive | inactive | inactive | inactive | inactive |  | inactive |  |  | inactive |  |  | inactive | inactive | inactive |  |  |  |
| c1ccc(C(O[C@H]2CCCN(CCc3ccc4c(c3)OCO4)C2)c2ccccc2)cc1 | inactive | 26.6 µM (active) |  |  | inactive |  |  | inactive |  |  | inactive |  | inactive |  | inactive |  | inactive | inactive |  |  |
| Cc1cccc(C)c1NC(=O)CN(CC(=O)O)CC(=O)O | inactive | inactive | inactive | inactive | inactive | inactive | inactive | inactive | inactive | inactive | inactive |  | inactive | inactive | inactive | inactive | inactive |  | inactive |  |
| O=C(Nc1ccc(S(=O)(=O)N2CCOCC2)cc1)c1cc(Cl)ccc1NS(=O)(=O)c1ccc(Cl)s1 | inactive | inactive |  |  |  |  | 13.3 µM (active) | inactive |  |  |  | 13.3 µM (active) | inactive |  |  |  | 6.68 µM (active) | inactive | inactive |  |
| ClCCOCCOCCCl | inactive | inactive | inactive | inactive | inactive | inactive | inactive | inactive | inactive | inactive | inactive | inactive | inactive |  |  | inactive | inactive |  |  | inactive |
| C=CC(=O)OCCOc1ccccc1 | inactive | inactive |  |  |  | inactive | inactive | 19.5 µM (active) |  | inactive |  | inactive |  |  | inactive | inactive |  | inactive |  | inactive |
| C=C1C(=C/C=C2\CCC[C@]3(C)[C@@H]([C@H](C)/C=C/[C@@H](O)C4CC4)CC[C@@H]23)C[C@@H](O)C[C@@H]1O | inactive | inactive |  |  | 26.6 µM (active) | 2.66 µM (active) |  |  |  |  |  |  |  | 29.8 µM (active) |  |  |  | inactive | inactive |  |
| Cc1cc(C(=O)O)ccc1[N+](=O)[O-] | inactive | inactive | inactive | inactive | inactive |  | inactive | inactive | inactive | inactive | inactive |  | inactive |  |  | inactive | inactive |  |  |  |
| COc1cccc(N(C)C(=S)Oc2ccc3c(c2)CCCC3)n1 | inactive | inactive |  |  | inactive |  | inactive | inactive |  |  | inactive | inactive | inactive |  | inactive | inactive | inactive | inactive |  | inactive |
| CC[N+]1(CC)CCC(=C(c2ccccc2)c2ccccc2)C1C (configuration not stated) | inactive | inactive | inactive | inactive | inactive | inactive | inactive | inactive | inactive | inactive | inactive | inactive | inactive |  | inactive | inactive | inactive |  |  |  |
| Nc1c(CC(=O)O)cccc1C(=O)c1ccc(Br)cc1 | inactive | inactive |  |  |  | inactive |  | inactive |  | inactive |  | inactive | inactive | inactive | inactive |  | inactive | inactive | inactive |  |
| CCCCO | inactive | inactive |  |  | inactive |  | inactive | inactive | inactive | inactive |  | inactive |  | inactive | inactive | inactive | inactive | inactive |  | inactive |
| CC(CSC(=O)c1ccccc1)C(=O)N1C[C@@H](Sc2ccccc2)C[C@H]1C(=O)O (some centres not stated) | inactive | inactive | inactive | inactive | inactive | inactive | inactive | inactive | inactive | inactive | inactive | inactive | inactive |  | inactive |  | inactive |  |  |  |
| Cc1cccc(Nc2ccccc2)c1 | inactive | inactive |  |  |  | inactive | inactive | inactive | inactive | inactive |  | inactive |  | inactive |  | inactive | inactive | inactive | inactive | inactive |
| CC(=O)[O][Al][O]C(C)=O | inactive | inactive |  |  |  |  | inactive | inactive |  | inactive |  | inactive |  |  | inactive |  | inactive | inactive |  |  |
| OCCN1CCN(CCCN2c3ccccc3C=Cc3ccccc32)CC1 | 29.8 µM (active) and inactive | inactive |  |  |  |  | inactive | inactive |  |  | inactive |  |  |  |  | inactive | inactive | 10.6 µM (active) and 26.6 µM (active) |  | inactive |
| NCC(=O)O | inactive | inactive | inactive | inactive |  | inactive | inactive | inactive | inactive | inactive | inactive | inactive | inactive |  | inactive | inactive |  |  |  | inactive |
